# Rows were chosen to be rich in hits. Some 0.36% of all compounds tested hit in one or more screens of this group.
# AID504770: E. coli YBA685 growth inhibition, screen for V. cholerae RctB inhibitors; E. coli YBA685 rctB-dependent plasmid, OD600 growth, 3 h; hits give low values; z-score (no concentration beside the values); 130,000 tested, 0.27% active; AID 504770; in the data active means z-score below about -2, passing the limit was not always enough
# CapD inh: CapD enzyme inhibition. 140,000 tested, 0.23% active. purified CapD enzyme, fluorescence intensity read-out; hits give low values. z-score (no concentration beside the values). AID 492967; in the data active means z-score mostly below about -2.9, no sharp cut-off; inactive means mostly above about -1.9
# Numbers stand for hits; – = inactive; · = no result shown.
SMILES,AID504770,CapD inh
CCOC(=O)c1csc(NC(=O)c2cccs2)n1,–,·
COC1=CC(=O)c2ccccc2C1=O,-2.65,–
N/C(=N\OC(=O)N1CCOCC1)c1ccccc1,-2.7,–
CCOC(=O)c1ccc(NC(=O)C(C)Sc2nc(O)c(NC(C)=O)c(=O)[nH]2)cc1 (configuration not stated),–,–
O=C(Oc1ccc(N(C(=O)c2ccccc2)S(=O)(=O)c2cccs2)cc1)c1ccccc1,–,–
O=C1NC(=S)N(c2ccccc2)C(=O)/C1=C/C=C/c1ccco1,–,–
CC(=O)Oc1ccccc1N(C(C)=O)S(=O)(=O)c1ccc(C)cc1,–,–
O=C(CC(c1cccs1)N1Cc2ccccc2C1=O)NCCN1CCOCC1 (configuration not stated),-2.15,–
Cc1cc2nc(N3C(=N)SCC3=O)sc2cc1C,–,·
O=C(NCCCO)Nc1ccc2nc(-c3ccco3)c(-c3ccco3)nc2c1,–,-7.3
COc1ccc(CCNC(C#N)c2ccc(Cl)c(Cl)c2)cc1OC (configuration not stated),·,–
O=C(c1cccs1)n1ccc(-c2nn(-c3ccc(Cl)cc3)ccc2=O)n1,·,–
Cc1ccc(-c2nc(N)s[n+]2-c2ccccc2)cc1,-2.4,–
O=S(=O)(NCc1cccc2ccccc12)c1ccccc1,–,–
O=C(Sc1cccs1)C1COc2ccccc2O1 (configuration not stated),-2.3,–
O=C(/C=C(\O)c1ccccc1)C(F)(F)C(F)F,-3.45,–
C[CH2][Hg][S]c1ccccc1C(=O)O,-5.4,–
COC(=O)/C(C#N)=C/c1ccc(C)o1,–,–
Cc1nccc(-c2cc(-c3cccc(C(F)(F)F)c3)no2)n1,–,–
S=C(N/N=C\c1ccco1)Nc1ccccc1,–,–
O=C1N(CN2CCCCC2)c2ccccc2C12OCCCO2,·,–
O=C(O)C1Sc2[nH]c(=O)sc2C2c3ccc(O)cc3OC(=O)C12 (configuration not stated),–,-8.8
O=C(Nc1ccc([N+](=O)[O-])cc1)/C(=C/c1cccc([N+](=O)[O-])c1)NC(=O)c1ccccc1Br,·,–
CN(C)C(=O)CSc1ccccc1C(=O)O,–,·
COC(=O)C(=C/C=C/c1ccccc1)C(=O)OC,–,-4.5
SMILES,AID504770,CapD inh
O=C(COc1cc(Cl)ccc1Cl)Nc1ncc(S(=O)(=O)c2ccc([N+](=O)[O-])cc2)s1,·,–
CC(=O)Oc1ccc(C2Nc3c(C(=O)O)ccc([N+](=O)[O-])c3C3C=CCC32)cc1 (configuration not stated),·,-2.67
CSc1ccc(C=C(C#N)C#N)cc1,·,–
CCOC(=O)C1=C(C)N=c2s/c(=C/c3cc(Br)ccc3OC(C)=O)c(=O)n2C1c1ccccc1 (configuration not stated),·,–
CC(=O)CC(=O)N1CCN(c2ncc(C(F)(F)F)cc2Cl)CC1,·,–
COc1cccc(C2=N/C(=C\c3ccccc3OC)C(=O)N2c2ccc(Br)cc2)c1,·,–
COc1ccc(OC)c(/C=C2/SC(=S)N(CC(=O)O)C2=O)c1,·,–
Cc1oc2ccc(NS(=O)(=O)c3cccs3)cc2c1C(=O)OC(C)C,–,–
COc1ccc2c(c1)c(=O)c1ccccc1n2CC(=O)Nc1ccc(Cl)cc1,·,–
Cc1ccc(NC(=O)c2sc(=S)n3c2[nH]c(=O)c2ccccc23)c(C)c1,–,–
Nc1nc(=Nc2ccccc2)ss1,-4.2,–
COc1cccc(N2C(=O)/C(=C/C=C/c3ccco3)C(=O)NC2=S)c1,–,-7.42
CC(OC(=O)c1ccccc1F)C(=O)N1CCc2ccccc21 (configuration not stated),–,·
CC(C)NC(=O)c1cc2c(s1)CS(=O)(=O)C2,–,–
O=c1[nH]c(=S)[nH]c(O)c1N=Nc1ccc(O)cc1,–,-3.9
O=S(=O)(NC1CCCc2ccccc21)c1cccs1 (configuration not stated),–,-1.68
Nc1cc(=O)[nH]c(SCc2ccc(C(=O)c3ccccc3)cc2)n1,–,–
CCOc1ccc(C2Nn3c(nnc3-c3ccccc3)SC2C(=O)N2CCCCC2C)cc1 (configuration not stated),–,–
CCOC(=O)c1c(NC(C)=O)nc(SC)n1Cc1ccco1,–,-11
c1ccc2sc3c(-c4ccncc4)sc4ccccc4[nH]c-3nc2c1,–,-4.1
O=S1(=O)N=C(N2CCN(c3ccccc3)CC2)c2ccccc21,–,–
O=C(N/N=C/c1cc(F)cc(C(F)(F)F)c1)c1ccc([N+](=O)[O-])o1,·,–
CN(C)C(=O)/C(=C/C=C/c1ccccc1)NC(=O)c1ccccc1,–,–
Cc1nnc2c(Nc3ccccc3I)nc3nonc3n12,-2.8,·
Cc1cc(C)c(C(N)=O)c(NC(=O)Nc2ccc(OC(F)(F)F)cc2)n1,·,–
SMILES,AID504770,CapD inh
c1ccc(OC2CN(C(c3ccccc3)c3ccccc3)C2)cc1,–,–
CSc1nc2nc(N)nc(N)c2s1,–,–
O=[N+]([O-])c1ccc(Sc2cc(Cl)ccc2Cl)nc1,·,–
CCc1[nH]c(=O)c(C#N)c2c1CCCC2,–,–
CN(C)c1nc2nonc2nc1Nc1ccc(F)cc1,–,-5.2
O=c1oc(-c2cccs2)ns1,–,-8.9
Cc1ccc(S(=O)(=O)NC(C)C(=O)N2CCN(c3cccc(Cl)c3)CC2)cc1 (configuration not stated),–,–
COc1ccc(OC)c(-n2c(N)c(C#N)c3nc4ccccc4nc32)c1,-2.1,·
NC(=O)CSc1sc(=S)sc1SCC(N)=O,–,–

# Screening results: PubChem BioAssay, ICCB-Longwood Screening Facility, Harvard Medical School
